# Measured values: ChEMBL document CHEMBL5606458, “ASAP - ZIKV NS2B-NS3 protease fluorescence single point” (2024)
# Hit rate of the full screen: of about 2,700 compounds, about 160 (5.9%) showed an effect of 50% or more. The list comes from a sample in which strong results are over-represented; it also holds similar structures and randomly drawn compounds.
# Biological target: Nonstructural protein 3 (Zika virus) (UniProt A0A024AXB9)
# [1] = PRVABC59, Concentration 15.0 uM, Number of replicates 1.0
# [2] = PRVABC59, Concentration 50.0 uM, Number of replicates 1.0
# Sequence of Nonstructural protein 3 (Zika virus) (A0A024AXB9 as listed by the source): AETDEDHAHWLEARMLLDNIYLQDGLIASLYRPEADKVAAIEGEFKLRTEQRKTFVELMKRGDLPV
structure (smiles),measurement,setting,value
CN(C(=O)c1cc(Cl)ccc1NS(=O)(=O)c1ccc(Oc2ccccc2Cl)cc1)[C@H]1CS(=O)(=O)C[C@@H]1O,inhibition,[1],1.21%
Cc1cc(CO)c2cccc(C[C@H](NC(=O)c3cc(C(=O)O)[nH]n3)C(=O)O)c2n1,inhibition,"PRVABC59, Concentration 49.95 uM, Number of replicates 2.0, Standard deviation 1.6911148062176817 %",1.37%
same,inhibition,"PRVABC59, Concentration 99.9 uM, Number of replicates 2.0, Standard deviation 1.9620942703325182 %",8.92%
O=Cc1ccc(N2CCC(C(=O)Nc3ccc(C(F)(F)F)cc3[N+](=O)[O-])CC2)cc1,inhibition,[2],22.3%
O=C(c1cc(Cl)ccc1NS(=O)(=O)c1ccc(Oc2ccccc2Cl)cc1)N1CCC(c2nc3ccccc3[nH]2)CC1,inhibition,[1],20.5%
Cc1cc(CO)c2cccc(CC(=O)N[C@@H](CCC(N)=O)C(=O)O)c2n1,inhibition,"PRVABC59, Concentration 49.95 uM, Number of replicates 2.0, Standard deviation 0.13741625923449508 %",69.6%
same,inhibition,"PRVABC59, Concentration 99.9 uM, Number of replicates 2.0, Standard deviation 0.11197439842459092 %",81.6%
Cc1cc(CO)c2cccc(CC(=O)Nc3cccc(C(N)=O)c3)c2n1,inhibition,"PRVABC59, Concentration 49.95 uM, Number of replicates 2.0, Standard deviation 0.035627236808440856 %",58.9%
same,inhibition,"PRVABC59, Concentration 99.9 uM, Number of replicates 2.0, Standard deviation 0.025447255606513557 %",72.8%
Cc1cc(CO)c2cccc(Cc3cccc(C(=O)N[C@@H](CCC(N)=O)C(=O)O)c3)c2n1,inhibition,"PRVABC59, Concentration 49.95 uM, Number of replicates 2.0, Standard deviation 1.9977585963676485 %",14.4%
same,inhibition,"PRVABC59, Concentration 99.9 uM, Number of replicates 2.0, Standard deviation 0.9280938346971718 %",36%
Cc1cc(CO)c2cccc(Cc3cccc(C(=O)Nc4nonc4C(N)=O)c3)c2n1,inhibition,"PRVABC59, Concentration 49.95 uM, Number of replicates 2.0, Standard deviation 1.609742570683987 %",20.1%
same,inhibition,"PRVABC59, Concentration 99.9 uM, Number of replicates 2.0, Standard deviation 0.8074931564941592 %",55.3%
Cc1cc(CO)c2cccc(Cc3ccccc3C(=O)N[C@@H](CCC(N)=O)C(=O)O)c2n1,inhibition,"PRVABC59, Concentration 49.95 uM, Number of replicates 2.0, Standard deviation 1.0696657731948411 %",-4.71%
same,inhibition,"PRVABC59, Concentration 99.9 uM, Number of replicates 2.0, Standard deviation 0.7655451252044032 %",0.649%
Cc1cc(CO)c2cccc(Nc3nonc3C(N)=O)c2n1,inhibition,"PRVABC59, Concentration 49.95 uM, Number of replicates 2.0, Standard deviation 1.4175935710362748 %",4.15%
same,inhibition,"PRVABC59, Concentration 99.9 uM, Number of replicates 2.0, Standard deviation 2.0633301575187155 %",4.07%
Cc1cc(CO)c2cccc(Cc3cccc(C(=O)NCC(N)=O)c3)c2n1,inhibition,"PRVABC59, Concentration 49.95 uM, Number of replicates 2.0, Standard deviation 1.0591786257609663 %",-5.74%
same,inhibition,"PRVABC59, Concentration 99.9 uM, Number of replicates 2.0, Standard deviation 0.9490662751035868 %",-1.72%
Cc1cc(CO)c2cccc(CC(=O)Nc3nonc3C(N)=O)c2n1,inhibition,"PRVABC59, Concentration 49.95 uM, Number of replicates 2.0, Standard deviation 0.05598719921229546 %",82%
same,inhibition,"PRVABC59, Concentration 99.9 uM, Number of replicates 2.0, Standard deviation 1.0790078750483718 %",86.1%
Cc1cc(CO)c2cccc(Cc3cccc(C(=O)Nc4cccc(C(N)=O)c4)c3)c2n1,inhibition,"PRVABC59, Concentration 49.95 uM, Number of replicates 2.0, Standard deviation 0.1992514179713741 %",-3.36%
same,inhibition,"PRVABC59, Concentration 99.9 uM, Number of replicates 2.0, Standard deviation 0.4299637092619174 %",-0.56%
Cc1cc(CO)c2cccc(Cc3ccccc3C(=O)Nc3cccc(C(N)=O)c3)c2n1,inhibition,"PRVABC59, Concentration 49.95 uM, Number of replicates 2.0, Standard deviation 0.5610502494199251 %",-2.71%
same,inhibition,"PRVABC59, Concentration 99.9 uM, Number of replicates 2.0, Standard deviation 0.1363299663609753 %",0.693%
Cc1cc(CO)c2cccc(Cc3ccccc3C(=O)Nc3nonc3C(N)=O)c2n1,inhibition,"PRVABC59, Concentration 49.95 uM, Number of replicates 2.0, Standard deviation 0.12584307180819165 %",-4.45%
same,inhibition,"PRVABC59, Concentration 99.9 uM, Number of replicates 2.0, Standard deviation 0.39850300453014226 %",-1.53%
Cc1cc(CO)c2cccc(CC(=O)Nc3ccc(C(=O)O)o3)c2n1,inhibition,"PRVABC59, Concentration 49.95 uM, Number of replicates 2.0, Standard deviation 1.3790313962849292 %",42.9%
same,inhibition,"PRVABC59, Concentration 99.9 uM, Number of replicates 2.0, Standard deviation 0.49288480262410383 %",40.6%
O=C(Nc1nc2[nH]cnc2c(=O)[nH]1)c1cc(Cl)ccc1NS(=O)(=O)c1ccc(Oc2ccccc2Cl)cc1,inhibition,[1],21.9%
CN(C)Cc1ccc(NCc2ccc(N3CCN(C)CC3)cc2)nc1,inhibition,"PRVABC59, Concentration 49.5 uM, Number of replicates 2.0, Standard deviation 0.4640657991367188 %",-2.39%
same,inhibition,"PRVABC59, Concentration 99.01 uM, Number of replicates 2.0, Standard deviation 0.7284754441158133 %",-1.05%
same,inhibition,"PRVABC59, Concentration 198.0 uM, Number of replicates 2.0, Standard deviation 0.8166119221974307 %",1.21%
O=Cc1ccc(N2CCC(C(=O)Nc3c(Cl)cccc3[N+](=O)[O-])CC2)cc1,inhibition,[2],21.7%
CN1CCN(c2ccc(CNS(=O)(=O)c3ccc(C(N)=O)cc3)cc2)CC1,inhibition,"PRVABC59, Concentration 49.5 uM, Number of replicates 2.0, Standard deviation 3.1298940912505486 %",-2.93%
same,inhibition,"PRVABC59, Concentration 99.01 uM, Number of replicates 2.0, Standard deviation 2.0491409994990377 %",-9.18%
CC(C)N(Cc1cnn(C)c1)C(=O)c1cc(Cl)ccc1NS(=O)(=O)c1ccc(Oc2ccccc2Cl)cc1,inhibition,[1],21.9%
CN(C(=O)c1cc(Cl)ccc1NS(=O)(=O)c1ccc(Oc2ccccc2Cl)cc1)[C@H]1CCN(Cc2ccccc2)C1,inhibition,[1],18.4%
CCc1cccc2[nH]c(C(=O)N3C[C@H](n4cc(CO)nn4)CCC3(C)C)cc12,inhibition,"PRVABC59, Concentration 49.5 uM, Number of replicates 2.0, Standard deviation 1.345657751466366 %",1.61%
same,inhibition,"PRVABC59, Concentration 99.01 uM, Number of replicates 2.0, Standard deviation 0.921351350459793 %",4.33%
same,inhibition,"PRVABC59, Concentration 198.0 uM, Number of replicates 2.0, Standard deviation 1.6164058188461652 %",5.38%
O=C(NCC[C@H](O)c1ccccc1)c1cc(Cl)ccc1NS(=O)(=O)c1ccc(Oc2ccccc2Cl)cc1,inhibition,[1],38.9%
COc1ccc(S(=O)(=O)N[C@H]2CC[C@H](C(=O)Nc3nc4ccccc4s3)CC2)cc1,inhibition,"PRVABC59, Concentration 49.5 uM, Number of replicates 2.0, Standard deviation 1.516279405300169 %",4.79%
same,inhibition,"PRVABC59, Concentration 99.01 uM, Number of replicates 2.0, Standard deviation 2.0429029287446374 %",5.82%
same,inhibition,"PRVABC59, Concentration 198.0 uM, Number of replicates 2.0, Standard deviation 2.7145967477005732 %",5.18%
O=Cc1ccc(N2CCC(C(=O)N3CCC[C@H]3c3cccc(F)c3)CC2)cc1,inhibition,[2],24.6%
Cc1cc(CO)c2cccc(NC(=O)C3CC(N)C3)c2n1 (stereo not drawn),inhibition,"PRVABC59, Concentration 49.95 uM, Number of replicates 2.0, Standard deviation 0.17303270644971713 %",56.1%
same,inhibition,"PRVABC59, Concentration 99.9 uM, Number of replicates 2.0, Standard deviation 0.6659229038704304 %",84.7%
Cc1cc(CO)c2cccc(NC(=O)[C@@H]3C[C@@H](O)CN3)c2n1,inhibition,"PRVABC59, Concentration 49.95 uM, Number of replicates 2.0, Standard deviation 2.1728568355691875 %",17%
same,inhibition,"PRVABC59, Concentration 99.9 uM, Number of replicates 2.0, Standard deviation 5.153634365263829 %",23.7%
Cc1cc(CO)c2cccc(NC(=O)[C@@H]3CCCC[C@H]3C(=O)O)c2n1,inhibition,"PRVABC59, Concentration 49.95 uM, Number of replicates 2.0, Standard deviation 1.6258787445174738 %",3.41%
same,inhibition,"PRVABC59, Concentration 99.9 uM, Number of replicates 2.0, Standard deviation 1.31977157857946 %",10.8%
Cc1cc(CO)c2cccc(CC(=O)N3CCC(CN)CC3)c2n1,inhibition,"PRVABC59, Concentration 49.95 uM, Number of replicates 2.0, Standard deviation 0.5547725606279245 %",25.3%
same,inhibition,"PRVABC59, Concentration 99.9 uM, Number of replicates 2.0, Standard deviation 0.00508999060096365 %",39.1%
Cc1cc(CO)c2cccc(NC(=O)C3CCC(CN)CC3)c2n1 (stereo not drawn),inhibition,"PRVABC59, Concentration 49.95 uM, Number of replicates 2.0, Standard deviation 1.4301713707436838 %",93.7%
same,inhibition,"PRVABC59, Concentration 99.9 uM, Number of replicates 2.0, Standard deviation 0.5018131910126516 %",92.3%
Cc1cc(CO)c2cccc(NC(=O)C3CCN(C)CC3)c2n1,inhibition,"PRVABC59, Concentration 49.95 uM, Number of replicates 2.0, Standard deviation 2.9039680698338874 %",1.89%
same,inhibition,"PRVABC59, Concentration 99.9 uM, Number of replicates 2.0, Standard deviation 2.0814932575907883 %",29.5%
Cc1cc(CO)c2cccc(NC(=O)CNC3CC3)c2n1,inhibition,"PRVABC59, Concentration 49.95 uM, Number of replicates 2.0, Standard deviation 1.7513317050958486 %",17.8%
same,inhibition,"PRVABC59, Concentration 99.9 uM, Number of replicates 2.0, Standard deviation 1.7111876748261923 %",28.9%
Cc1cc(CO)c2cccc(NC(=O)C3CNC3)c2n1,inhibition,"PRVABC59, Concentration 99.9 uM, Number of replicates 2.0, Standard deviation 0.20878200053144555 %",-2.49%
Cc1cc(CO)c2cccc(NC(=O)C3CCC(N)CC3)c2n1 (stereo not drawn),inhibition,"PRVABC59, Concentration 49.95 uM, Number of replicates 2.0, Standard deviation 0.4998117214705663 %",93.2%
same,inhibition,"PRVABC59, Concentration 99.9 uM, Number of replicates 2.0, Standard deviation 0.37327676699721984 %",95.4%
